Experimental findings from PubChem BioAssay (NCATS) are described below.

SMILES strings stand for the structures. Results filed as inconclusive are left out. A call without a number means that no potency is given here. Unmarked numbers belong to inactive results. The source made the active and inactive calls. Calls come from the whole dose curve; as a rule, active = well fitted cell-killing curve with a large enough effect; inconclusive = small, poorly fitted or top-dose-only effect; inactive = flat fitted curve, though single readings scatter.

The assay in a line: qHTS of pediatric cancer cell lines to identify multiple opportunities for drug repurposing: Primary screen for control Hh wild type fibroblast cells (AID 1347106).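 Note: a drop in luminescence marks cytotoxicity and a rise apparent proliferation; nearly all actives have a fitted effect of over 55% in size.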 To be noted: Hh wild-type fibroblast viability, CellTiter-Glo luminescence, 48 h; series mostly up to 46 µM; activity change, negative = cytotoxic: at the top concentration. The procedure, abridged: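 Cells (500-1,000/well) in growth media were settled 5 h at 37 degrees C, then given compounds for 48 h. Viability was read as CellTiter-Glo luminescence. Primary runs used MIPE at 11 points (0.78 nM-46 µM) and NPC at 8 points (0.59 nM-46 µM); follow-ups used 11 points.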
(In general: Quantitative high-throughput screening tests each substance at several concentrations.)
In the case of `CCN(CC)CC#CCOC(=O)C(O)(c1ccccc1)C1CCCCC1` (stereo unspecified), the “activity change, negative = cytotoxic” value was 10.9%.

`CC1CC2C3CCC4=CC(=O)C=C[C@]4(C)[C@@]3(F)[C@@H](O)C[C@]2(C)[C@@]1(O)C(=O)CO` (stereo partly specified): the “activity change, negative = cytotoxic” value was -5.2%.

Regarding `C1CCC(C(CC2CCCCN2)C2CCCCC2)CC1` (stereo unspecified), the “activity change, negative = cytotoxic” value was -0.985%.

`CCC(C)(C)c1ccc(CC(C)CN2C[C@@H](C)O[C@@H](C)C2)cc1` (stereo partly specified): the Potency entry is “inactive”.

For the compound `Clc1ccccc1CN1CCc2sccc2C1`, the Potency entry was “inactive”.

On to `Cc1onc(-c2ccccc2Cl)c1C(=O)N[C@@H]1C(=O)N2[C@@H]1SC(C)(C)[C@@H]2C(=O)O`, for which the Potency entry was “inactive”.

With `CC(C)OC(=O)OCOP(=O)(CO[C@H](C)Cn1cnc2c(N)ncnc21)OCOC(=O)OC(C)C`, the Potency result was “inactive”.

Regarding `N[C@@H](Cc1ccc(O)c(O)c1)C(=O)O`, the “activity change, negative = cytotoxic” value is 4.55%.

Take `CCCCS(=N)(=O)CCC(N)C(=O)O` (stereo unspecified): the “activity change, negative = cytotoxic” value was -2.92%.

As for `CNS(=O)(=O)Cc1ccc2[nH]cc(CCN(C)C)c2c1`, the Potency result was “inactive”.

For the compound `CC(=O)[C@H]1CC[C@H]2[C@@H]3CC=C4C[C@@H](O)CC[C@]4(C)[C@H]3CC[C@]12C`, the Potency result was “inactive”.

Regarding `CN(C)CCc1c[nH]c2ccc(C[C@H]3COC(=O)N3)cc12`, the Potency entry is “inactive”.

Take `O=P(O)(O)C(O)(Cc1cccnc1)P(=O)(O)O`: the Potency result is “inactive”.

On to `Cc1ccnc2c1NC(=O)c1cccnc1N2C1CC1`, for which the Potency result is “inactive”.

For `NC1(c2ccc(-c3nc4ccn5c(=O)[nH]nc5c4cc3-c3ccccc3)cc2)CCC1`, the “activity change, negative = cytotoxic” value was -3.93%.

Consider `CC1=NN(c2ccccc2)C(=O)C1`, for which the Potency entry was “inactive”.

Consider `NC(=O)c1ccc2[nH]ccc2c1`, for which the “activity change, negative = cytotoxic” value was 17.6%.

On to `OC(Cn1cncn1)(Cn1cncn1)c1ccc(F)cc1F`, for which the Potency entry was “inactive”.

On to `CN1CCN(c2c(F)cc3c(=O)c(C(=O)O)cn(CCF)c3c2F)CC1`, for which the “activity change, negative = cytotoxic” value is 9.4%.

As for `CC1=C(C(=O)O)N2C(=O)[C@@H](NC(=O)C(N)c3ccccc3)[C@H]2SC1` (stereo partly specified), the “activity change, negative = cytotoxic” value is 17.4%.

For `NC(=O)N1c2ccccc2CC(=O)c2ccccc21`, the Potency result is “inactive”.

As to `O=C(N[C@H](CO)[C@H](O)c1ccc([N+](=O)[O-])cc1)C(Cl)Cl`, the Potency result is “inactive”.

As for `CCn1cc(C(=O)O)c(=O)c2cc(F)c(N3CCNCC3)cc21`, the Potency entry was “inactive”.

With `O=C(O)c1cccnc1`, the Potency result was “inactive”.

On to `COc1ccc2c(c1)c(CC(=O)OCC(=O)O)c(C)n2C(=O)c1ccc(Cl)cc1`, for which the Potency entry was “inactive”.

`C[C@@H]1CN(c2c(F)c(N)c3c(=O)c(C(=O)O)cn(C4CC4)c3c2F)C[C@H](C)N1`: the Potency entry is “inactive”.

With `Cc1cccc(Nc2ccncc2S(=O)(=O)NC(=O)NC(C)C)c1`, the Potency entry is “inactive”.

With `CN(Cc1cc(Br)cc(Br)c1N)C1CCCCC1`, the Potency result is “inactive”.

In the case of `CC1=CC(=O)c2ccccc2C1=O`, the Potency result was “inactive”.

For the compound `NCCCC(O)(P(=O)(O)O)P(=O)(O)O`, the Potency result is “inactive”.

In the case of `COc1cc(NS(=O)(=O)c2ccc(N)cc2)nc(OC)n1`, the Potency entry is “inactive”.

Turning to `O=S(=O)(c1cccc2cnccc12)N1CCCNCC1`, the Potency result is “inactive”.

Turning to `CC(C)OC(=O)C(C(=O)OC(C)C)=C1SC=CS1`, the Potency entry was “inactive”.

On to `O=C(O)c1cn(C2CC2)c2cc(N3CCNCC3)c(F)cc2c1=O`, for which the Potency entry is “inactive”.

For the compound `CO[C@@H]1[C@@H](OC(N)=O)[C@@H](O)[C@H](Oc2ccc3c(O)c(NC(=O)c4ccc(O)c(CC=C(C)C)c4)c(=O)oc3c2C)OC1(C)C`, the Potency entry was “inactive”.

With `O=C(O)CCn1c2c(c3ccccc31)C[C@H](NS(=O)(=O)c1ccc(F)cc1)CC2`, the Potency result is “inactive”.
